Source: PubChem
The list is not random: actives were taken first. Their share in the collection is about 1.6%.
GRK2 aptamer HTS: blocks RNA aptamer binding to human GRK2 | P25098 | bead flow cytometry, FAM-aptamer displacement from GRK2 | inhibition of aptamer binding, % at 10 µM | hit rate 0.59% among 330,000 | AID 488847;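 active = inhibition of aptamer binding above 40%, roughly 3 SD of noise, on plates passing a quality check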;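 also: median bead fluorescence of bound FAM aptamer so fluorescent compounds give negative values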
Target sequence (P25098 whole entry, looked up): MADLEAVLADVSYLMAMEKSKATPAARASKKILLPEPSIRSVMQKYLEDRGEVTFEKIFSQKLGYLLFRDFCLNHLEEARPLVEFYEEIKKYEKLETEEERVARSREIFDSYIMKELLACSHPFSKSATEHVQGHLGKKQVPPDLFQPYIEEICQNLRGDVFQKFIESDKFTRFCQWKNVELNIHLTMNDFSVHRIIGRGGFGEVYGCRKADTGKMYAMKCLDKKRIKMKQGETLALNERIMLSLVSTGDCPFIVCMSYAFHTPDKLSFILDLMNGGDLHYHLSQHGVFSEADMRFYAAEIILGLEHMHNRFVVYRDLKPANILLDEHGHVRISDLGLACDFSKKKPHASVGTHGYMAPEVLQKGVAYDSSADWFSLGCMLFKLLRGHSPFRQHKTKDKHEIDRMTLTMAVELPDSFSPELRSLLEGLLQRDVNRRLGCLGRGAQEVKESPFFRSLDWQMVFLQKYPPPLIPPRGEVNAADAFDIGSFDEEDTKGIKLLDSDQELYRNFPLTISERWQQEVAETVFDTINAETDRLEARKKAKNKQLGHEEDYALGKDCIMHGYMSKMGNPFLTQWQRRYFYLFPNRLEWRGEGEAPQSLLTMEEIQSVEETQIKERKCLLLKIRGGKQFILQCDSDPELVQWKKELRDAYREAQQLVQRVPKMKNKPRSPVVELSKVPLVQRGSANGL
CR mimetic SO: yeast age-related superoxide inhibition as caloric restriction mimetic. S. cerevisiae aged cells, superoxide DHE fluorescence; active compounds read low. superoxide response (% of plate mean), % at 10 µM. hit rate 0.18% among 330,000. AID 2690;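 active = superoxide response under a set limit, about three screen SD below normal, cut at about 65% in these data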;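 also: yeast aged for seven days with compound at 30 °C before DHE staining; 100% = average MFI of all compound-treated wells on the plate with controls excluded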
ATG4B inhibitor: ATG4B (human) cysteine protease inhibition | Q9Y4P1 | ATG4B cleavage of LC3-PLA2, NBD-HPC fluorescence, 1 h | inhibition, % at 8.33 µM | hit rate 0.51% among 340,000 | AID 504462; in the data active = inhibition above about 40%
Efflux pump mplx: blocks antifungal efflux pumps in multiplex yeast assay. AID 485275. inhibition, % at 10 µM. hit rate 0.44% among 330,000. S. cerevisiae Candida pump triplex, Nile Red efflux;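 active = plate passing quality check with inhibition over a set limit, or well fluorescence over plate mean plus 4 SD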;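 also: Nile Red retained in pooled yeast measured as flow cytometry median fluorescence; 0% = buffer negative control and 100% = Enniatin B positive control; higher means more Nile Red kept so more efflux inhibition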
ATG4B conf: ATG4B (human) inhibition, single-dose confirmed | inhibition, % at 8.33 µM | hit rate 92% among 320 | shares compounds with ATG4B inhibitor | ATG4B protease fluorescent substrate cleavage assay; in the data active = inhibition above about 39%
PLA2 counter: counter-screen for ATG4B inhibitors: human phospholipase A2; hit rate 66% among 1,600; AID 588402; shares compounds with ATG4B inhibitor; inhibition, % at 8.33 µM; purified PLA2, NBD-C6-HPC fluorescence, 45 min; in the data active = inhibition above about 50%
Numbers without * were called inactive; . = no result given.

SMILES | GRK2 aptamer HTS | CR mimetic SO | ATG4B inhibitor | Efflux pump mplx | PLA2 counter | others
CCc1nc(N2CCN(C(=S)NCCCOC)CC2)c2c3c(sc2n1)CCCC3 | 0.0 | 107.3 | 72.3* | 0.1 | 79.6*
CC1=C(/C=C/C(C)=N\NC(=O)c2ccncc2)C(C)(C)CCC1 | 0.0 | 98.4 | -3.1 | -0.1 | .
Cc1c(C(=O)Nc2ccc(-c3nnc4n3CCCCC4)cc2)oc2c1ccc1ccccc12 | 0.0 | 89.2 | 45.2* | 0.6 | 59.7*
CCOC(=O)Cc1nc(-c2ccc(Cl)cc2)n[nH]1 | 0.0 | 94.5 | -0.4 | 0.0 | .
COc1ccc(C(=O)N2CCN(c3ccc(N4CCOCC4)nn3)CC2)cc1OC | 0.0 | 104.2 | -7.4 | 0.1 | .
Cn1cccc1-c1cc(C(=O)N/N=C/c2cc(Br)ccc2O)[nH]n1 | 0.0 | 104.0 | 49.1* | 0.1 | 56.0*
CC(C)(C)c1ccc(-c2nc(C#N)c(N3CCC(C(N)=O)CC3)o2)cc1 | 2.0 | 120.7 | 56.4* | 0.1 | 56.1*
NS(=O)(=O)c1ccc(NCc2c(F)cccc2Cl)cc1 | . | . | 21.8 | . | .
O=C(COC(=O)c1ccc(O)cc1O)N=c1sccn1Cc1ccccc1Cl | 1.0 | 107.3 | 42.9* | 0.3 | 56.6*
CCCn1c(=O)c(C(=O)NNS(=O)(=O)c2ccc(NC(=O)OC)cc2)c(O)c2ccccc21 | 0.0 | 110.0 | -10.2 | -0.1 | .
O=C(NNc1c2ccccc2nc2ccccc12)c1ccccc1O | 0.0 | 89.8 | -28.3 | -0.1 | .
Cc1ccc(C)c(Cn2nnc(C(=O)Nc3ccc4c(c3)OCCO4)c2N)c1 | 1.0 | 93.0 | 54.8* | -0.1 | 65.3*
COc1ccc(COC(=O)c2cccc(S(=O)(=O)N3CCCC3)c2)cc1F | 5.0 | 109.1 | -4.0 | -0.1 | .
O=c1c(Cc2ccc(F)cc2)c(O)ccn1CCc1ccccn1 | 2.0 | 76.9 | -0.4 | -0.1 | .
Cc1ccc(S(=O)(=O)CCC(=O)Nc2ccc(Br)cc2)cc1 | 26.0 | 89.7 | -10.1 | -0.1 | .
COc1ccc2c(c1OC)C(=O)OC2Nc1nc(-c2ccc(-c3ccccc3)cc2)cs1 (configuration not stated) | 0.0 | 93.0 | 64.3* | 0.0 | 46.7 | ATG4B conf=39.5*
O=C(COC(=O)c1ccc(F)cc1F)Nc1cccnc1Cl | 0.0 | 113.6 | 0.0 | 0.0 | .
N=C(N)c1ccc(N=Nc2c(O)ccc3c2[nH]c2ccccc23)cc1 | . | . | 86.1* | . | 18.4 | ATG4B conf=38.2*
COc1ccc(C2=NOC(Cn3nc(C(=O)NCc4cccc(C(F)(F)F)c4)cc3-c3ccccc3)C2)cc1 (configuration not stated) | 2.0 | 97.9 | 66.9* | 0.1 | 82.3*
Cc1ccc(-c2csc(NC(=O)c3cccc(C)c3)c2C(=O)O)cc1 | 3.0 | 93.2 | 44.6* | -0.1 | 51.8*
NC(=O)c1ccc(-n2nnnc2Oc2ccccc2)cc1 | 0.0 | 117.2 | 54.5* | 0.0 | 49.8
N#CCC(=O)Nc1ccc(C(=O)OCC(=O)N=c2sccn2Cc2ccccc2Cl)cc1 | 0.0 | 108.3 | 41.2* | 0.0 | 56.9*
N#C/C(=C\c1ccc(OCC(N)=O)cc1)c1ccccc1 | 1.0 | 103.5 | 45.1* | 0.2 | 52.7*
O=C(CN1CCCCC1)Nc1ccccc1-c1ccccc1 | 0.0 | 112.5 | 46.0* | 0.1 | 59.2*
Cc1ccc(S(=O)(=O)N2CCN(C(=O)/C=C/c3ccco3)CC2)cc1 | 20.0 | 93.2 | -9.8 | -0.4 | .
SMILES | GRK2 aptamer HTS | CR mimetic SO | ATG4B inhibitor | Efflux pump mplx | PLA2 counter | others
O=C(N/N=C/C=C/c1ccccc1[N+](=O)[O-])c1cc(-c2ccccc2)n[nH]1 | 0.0 | 111.8 | 47.0* | -0.1 | 25.1
CCN(CC)CCCNC(=O)CNC(=O)c1nn(-c2ccc(OC)c(OC)c2)c(=O)c2ccccc12 | 2.0 | 88.7 | 4.8 | 0.1 | .
COc1ccc(NC2CCCN(C(=O)CCC(=O)c3ccc(F)cc3)C2)cc1 (configuration not stated) | 2.0 | 101.9 | 1.2 | 0.0 | .
CC(C)(C)c1cc(C(=O)N/N=C/c2ccc(F)cc2)n(-c2ccccc2)n1 | 0.0 | 91.7 | 15.2 | 0.0 | .
COc1ccc(N2CCN(C(=O)c3ccccc3NC(=O)c3ccccc3)CC2)cc1 | 5.0 | 105.4 | 5.8 | -0.2 | .
CC(C(=O)Nc1nccs1)N1C(=O)c2ccccc2S1(=O)=O (configuration not stated) | 1.0 | 101.1 | 3.1 | -0.2 | .
Cc1ccccc1-c1cc(-c2ccccc2O)n[nH]1 | 0.0 | 96.5 | 57.7* | -0.1 | 64.8*
Cc1cccc(C(=O)Nc2scc(CC(C)C)c2C(=O)O)c1 | 1.0 | 108.5 | 73.2* | 0.0 | 68.1*
CC1(C)C(/C=C/C=C/C=C/C=C2\N(CCCCS(=O)(=O)O)c3ccc4ccccc4c3C2(C)C)=[N+](CCCCS(=O)(=O)[O-])c2ccc3ccccc3c21 | 4.0 | 83.5 | 90.0* | 0.3 | 94.6*
COc1cccc(CNC(=O)c2cc(S(=O)(=O)N3CCCCC3)c[nH]2)c1 | 1.0 | 108.1 | -10.9 | 0.0 | .
CCOc1cc(/C=C2\SC(=Nc3ccc(F)cc3)N(c3ccc(F)cc3)C2=O)ccc1OCC(=O)O | 0.0 | 114.7 | . | -0.4 | .
O=Cc1cc(Cl)ccc1OCCN1CCC(Cc2ccccc2)CC1 | 0.0 | 93.9 | 84.4* | -0.1 | 86.8*
Cc1ccccc1CS(=O)(=O)c1cn(CC(=O)N2CCOCC2)c2ccccc12 | 1.0 | 95.2 | -7.4 | 0.1 | .
O=C(NNC(=O)c1nn(-c2ccc(F)cc2)ccc1=O)c1ccccc1Cl | 2.0 | 95.4 | 42.1* | -0.1 | -21.1
c1ccc(-n2cnnc2SCc2cn3ccsc3n2)cc1 | 0.0 | 106.8 | -9.1 | 0.0 | .
COc1ccccc1C(=O)Oc1ccc(C(C)(C)C)cc1 | 0.0 | 107.7 | 42.4* | 0.3 | 50.3*
Cc1cccc(NC(=S)Nc2ccc(Oc3ccccc3)cc2)n1 | 0.0 | 103.5 | 44.4* | -1.7 | 45.1 | ATG4B conf=66.7*
CCOC(=O)c1ccc(NC(=O)COc2ccc(CNC3CCCCC3)cc2OC)cc1 | 0.0 | 103.2 | -11.3 | 0.2 | .
C/C=C/c1ccc(Oc2nnnn2-c2ccc(C(N)=O)cc2)c(OC)c1 | 2.0 | 105.8 | 69.3* | 0.2 | 80.5*
O=C(OCc1cc(Cl)ccc1OC(F)F)c1cncc(Br)c1 | 1.0 | 96.2 | 52.1* | -0.1 | 54.2*
O=C(Cn1nnc(-c2ccc(S(=O)(=O)N3CCCC3)cc2)n1)Nc1ccccc1-n1cccc1 | 0.0 | 124.9 | 54.4* | 0.8 | 61.8*
N#C/C(=N\Nc1cccc([N+](=O)[O-])c1)C(=O)c1ccc(Br)cc1 | 3.0 | 97.5 | 57.1* | -0.2 | 80.1*
COc1cccc(OC)c1C(=O)NC(=S)Nc1ccc2c(c1)C(=O)N(C)C2=O | 1.0 | 96.6 | -1.9 | -0.2 | .
CNC(=O)N(O)C1N(/N=C/c2ccccc2O)C(=S)SC1(C)C (configuration not stated) | 1.0 | 98.9 | 8.5 | 0.0 | .
CCC1Sc2ccc(S(=O)(=O)CCC(=O)NCc3ccc(C)o3)cc2NC1=O (configuration not stated) | 20.0 | 92.5 | -4.9 | -0.1 | .
COc1cccc(NC(=O)C(C)Sc2nnc(C3CC3)n2C2CC2)c1 (configuration not stated) | 13.0 | 97.1 | -0.3 | -0.1 | .
